# This is a sample that favours compounds with a hit; in the whole collection about 6.8% have one here.
# KB-3-1 tox = qHTS assay for MDR1-selective chemotherapeutics: Primary screen using the parental adenocarcinoma cell KB-3-1. 400,000 compounds, 1.4% hits. Potency, µM (doses to about 46.1 µM), hits mostly cytotoxic. AID 1347075, 2019. KB-3-1 viability, CellTiter-Glo ATP luminescence, 72 h; also: % is scaled to controls: 0 for no effect and ±100 for the full control effect; nearly all actives have a fitted effect of over 60% in size
#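 Using CellTiter-Glo luminescence, growth of non-resistant KB-3-1 adenocarcinoma cells is assessed 72 h after pin-tool compound addition at 37 °C. Normalized responses across the concentration series yield fitted curves.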
# PINK1 expr mod = A Quantitative High throughput Screen to Identify Chemical Modulators of PINK1 Expression; AID 624263, 2012; Potency, µM (titrated, usually from 76.6 µM), inactives show at the highest dose activation (PINK1 increase), usual class: activators; PINK1 immunofluorescence, high-content cytometry, 24 h; 410,000 compounds, 0.2% hits; active = well fitted activation curve with a large enough effect; inconclusive = small, poorly fitted or top-dose-only effect; cell line not stated here; also: % of control where 0% means no effect; nearly all actives have a fitted effect of over 65% in size
#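 Cells are seeded, rested 12 hours, then given compound at five concentrations or DMSO for 24 hours. After fixation, blocking and antibody staining, PINK1 amount and mitochondrial localization are scored; CCCP serves as control.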
# KB-V1 MDR tox = qHTS assay for MDR1-selective chemotherapeutics: Primary screen using the drug-selected MDR subline cells KB-V1; KB-V1 MDR cells viability, CellTiter-Glo, 72 h; Potency, µM (highest dose often 46.1 µM), hits mostly cytotoxic; 400,000 compounds, 3.4% hits; AID 1347076, 2019; also: % is scaled to controls: 0 for no effect and ±100 for the full control effect; nearly all actives have a fitted effect of over 60% in size
#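 In this primary screen, KB-V1 cells overexpressing P-gp are incubated with library compounds (lowest to highest concentration) for 72 h at 37 degrees C before a luminescent ATP viability read.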
# TSG101-PTAP inh = qHTS Assay for Iinhibitors of HIV-1 Budding by Blocking the Interaction of PTAP/TSG101; Fluorescence polarization, FITC-PTAP peptide / Tsg101 binding; Potency, µM (doses to about 115 µM), inactives show at the top dose activity change, negative = inhibition, usual class: inhibitors; 340,000 tested, under 10 active; active = well fitted inhibition curve with a large enough effect in the main read-out, with a control signal flat, not every such curve was filed as active; inconclusive = small, poorly fitted or top-dose-only effect, or effect the other way, or a change in a side signal; inactive = no such curve, though single readings can be large or run the other way; also: % of control where 0% means no effect
# Target sequence (Q99816 whole entry, looked up): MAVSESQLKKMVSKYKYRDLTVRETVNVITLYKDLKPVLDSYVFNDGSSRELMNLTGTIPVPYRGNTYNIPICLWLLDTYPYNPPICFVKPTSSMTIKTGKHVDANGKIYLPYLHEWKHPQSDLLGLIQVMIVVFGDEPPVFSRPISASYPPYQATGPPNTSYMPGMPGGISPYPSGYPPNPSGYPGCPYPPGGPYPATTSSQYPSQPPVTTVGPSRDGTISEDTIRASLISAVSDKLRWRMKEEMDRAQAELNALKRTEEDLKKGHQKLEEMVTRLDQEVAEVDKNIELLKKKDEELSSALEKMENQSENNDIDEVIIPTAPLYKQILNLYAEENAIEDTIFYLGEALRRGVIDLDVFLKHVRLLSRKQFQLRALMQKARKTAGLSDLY
#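 FP read-out: FITC-PTAP peptide, 50 nM final, binding Tsg101 binding domain, 10 uM final; 20 min, r.t.; 10 mM HEPES pH 7.5, 0.15 M NaCl, 0.01% Tween 20, 3 mM EDTA, 0.1 mM TCEP.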
# MCF10A rereplic = A quantitative high throughput screen for small molecules that induce DNA re-replication in MCF 10a normal breast cells; 350,000 compounds, 2.9% hits; AID 624296, 2012; Potency, µM (highest dose often 46.1 µM), inactives show at the highest dose activity, positive = re-replication, usual class: activators; MCF 10A DNA re-replication, Hoechst nuclear intensity, 48 h; also: % of control where 0% means no effect; nearly all actives have a fitted effect of over 50% in size
# SW480 rerep = A quantitative high throughput screen for small molecules that induce DNA re-replication in SW480 colon adenocarcinoma cells. 340,000 compounds, 1.8% hits. AID 624297, 2012. SW480 DNA re-replication, Hoechst DNA content imaging, 48 h. Potency, µM (doses to about 46.1 µM), for inactives: at the top dose re-replication activation, usual class: activators; also: % of control where 0% means no effect; nearly all actives have a fitted effect of over 55% in size
#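 Hoechst fluorescence of nuclei (405 nm excitation, 500-530 nm emission) measured by plate-scanning imager after 48 hr compound exposure at 37 C; re-replication scored as increased number of nuclei with elevated intensity.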
# * = called active by the depositor; i = inactive; ? = inconclusive; . = no result given; ! = not active in a repeat; [ ] = another dose, or the depositor's remark. Unless noted, calls follow the shape of the dose curve; as a rule, active = well fitted curve in the direction sought with a large enough effect; inconclusive = small, poorly fitted or top-dose-only effect, or another doubt; inactive = no such curve, though single readings can be large; an effect the other way counts as inactive or inconclusive. Potency is read from the fitted curve at half-maximal effect.
SMILES,KB-3-1 tox,PINK1 expr mod,KB-V1 MDR tox,TSG101-PTAP inh,MCF10A rereplic,SW480 rerep
COc1cc2c(cc1Cl)/C(=C\CCN(C)C)c1ccccc1S2,?,-2%,16µM*,-1%,?,?
O=C(CSc1ccccc1)N1CCc2c([nH]c3ccccc23)C1c1ccc(Cl)cc1 (stereo not given),.,0%,.,.,.,.
CC1=NN(C(N)=S)C(=O)C1N=Nc1ccc(S(N)(=O)=O)cc1 (stereo not given),i,-2%,i,-4%,-1%,0%
CCC(Sc1nc2cc3c(cc2c(=O)n1CCCC(=O)NCc1ccc2c(c1)OCO2)OCO3)C(=O)NCCCOC (stereo not given),.,0%,.,.,.,.
Cc1nc2cc(NC(=O)[C@@H]3C[C@@H](Sc4ccccn4)CN3Cc3ccccc3F)ccc2s1,.,0%,.,.,.,.
Cc1nn(-c2ccccn2)c2c1-c1nc(N)sc1CC2,?,-1%,?,.,.,.
COc1ccc(NC(=O)c2nc(C)c(C3(C)CC(c4ccccc4)=NO3)s2)cc1 (stereo not given),4.6µM*,7%,?,-3%,3.7µM*,4.6µM*
Cc1cccc(-n2[nH]c(C)c(C=Nc3ccc4[nH]c(=O)[nH]c4c3)c2=O)c1,i,32µM*,i,-1%,-6%,-5%
CCOC(=O)c1c(C=O)c(C)n(Cc2ccccc2Cl)c1C,i,-1%,23µM*,1%,?,?
Cc1c(N=C2N=C(NC(=O)Nc3ccc(Cl)cc3)c3ccccc32)c(=O)n(-c2ccccc2)n1C,i,12%,i,?,16µM*,7%
Cc1sc2nc(C(C)C)nc(SCC(=O)N3c4ccccc4CC3C)c2c1C (stereo not given),i,6%,18µM*,0%,?,-3%
NC(N)=NC[C@@H]1COC2(CCCCC2)O1,.,.,.,.,2%[20.6 µM],-3%[20.6 µM]
S=C(NCCCc1cnc[nH]1)NCCCN(Cc1ccc(Cl)cc1)c1cc(-c2ccccc2)ccn1,i,3%,i,.,.,.
COc1cc(C2CC(=O)Nc3n[nH]c(-c4ccccc4)c32)cc(OC)c1OC (stereo not given),21µM*,8%,i,-1%,?,?
CCC(=O)N1CCN(c2c(Cl)cccc2[N+](=O)[O-])CC1,?,-3%,?,1%,-10%,-2%
CSc1ccc(CCNS(=O)(=O)c2cc(-c3cc(C)no3)ccc2C)cc1,.,-1%,.,.,.,.
CC(=O)Nc1cc(C(=O)N2CCSCC2)cc2ncn(CCc3ccccn3)c12,.,0%,.,.,.,.
COC(=O)c1sc(-c2ccc(Cl)cc2)cc1NC(=O)CSCC(=O)O,i,2%,i,-5%,-6%,-2%
CCOC(=O)c1ccc(NC(=O)c2ccccc2[N+](=O)[O-])cc1,i,10%,i,-10%,12%,18%
COc1ccc2oc(=O)cc(CN3CCN(c4ccccc4F)CC3)c2c1,.,2%,.,.,.,.
O=C(CCl)Nc1cc(SCC(O)CO)cc([N+](=O)[O-])c1 (stereo not given),5.8µM*,-2%,?,-1%,?,5.8µM*
CCN(Cc1ccccc1)c1ccc(/C=C/c2nccc3ccccc23)cc1,i,2%,i,.,.,.
Cc1ccccc1C1(CC(=O)N2CCOCC2)CC(=O)N(Cc2cccnc2)C1=O (stereo not given),.,-1%,.,.,.,.
N/C(=N\OC(=O)c1ccc(Cl)c(Cl)c1)c1ccccn1,i,2%[38.3 µM],i,2%,6%,2%
O=C(CSc1ncnc2c1nnn2Cc1ccccc1F)N1CCN(c2ccccc2)CC1,?,-1%,?,1%,21µM*,23%
SMILES,KB-3-1 tox,PINK1 expr mod,KB-V1 MDR tox,TSG101-PTAP inh,MCF10A rereplic,SW480 rerep
CC(=O)c1ccc(-c2nc3c4ccccc4ccn3c2C(C)=O)o1,?,10%,7.3µM*,-2%,-6%,7%
COc1ccc2nc(N3CCCCC3)c(C#N)cc2c1,i,1%,?,54%,16µM*,?
CCn1c(CC(=O)Nc2cccc(Cl)c2Cl)nnc1SCCOc1ccc(OC)cc1,i,1%[38.3 µM],21µM*,-5%,4%,-9%
CCS(=O)(=O)N1CCCc2cc(C(=O)Nc3cc([N+](=O)[O-])ccc3C)ccc21,i,1%,?,.,.,.
c1ccc(CCNc2ncnc3scc(C4COc5ccccc5O4)c23)cc1 (stereo not given),?,1%,13µM*,1%,?,5%
O=c1[nH]c(Nc2ccccc2)cc2cc(Br)ccc12,i,12%,?,-20%,?,?
Fc1ccc(CCNc2ncnc3[nH]ncc23)cc1,12µM*,0%,4.1µM*,0%,2%,-4%
O=C1N/C(=C\c2ccc(O)cc2)C(O)=C1C=NCc1ccccc1,?,7%,?,-1%,10µM*,1%
Nc1ccc2nn(-c3cccc4ccccc34)nc2c1,i,6%,i,-9%,9.2µM*,18µM*
Cc1c(C)c2cccnc2c2ncccc12,6.5µM*,0%,?,-6%,?,?
Cc1ccc(NS(=O)(=O)c2ccc(NC(=O)C3CCCO3)cc2)cc1 (stereo not given),i,2%,13µM*,-1%,-2%,-4%
Cc1cccn2c(=O)c3cc(C#N)c(=N)n(CCCN4CCOCC4)c3nc12,?,?,i,-1%,?,4.1µM*
Cc1ccc(-n2c(SCc3ccccc3)nc3c([nH]c4ccccc43)c2=O)cc1,i,-2%,i,.,.,.
CC(C)Cc1ccc(CN2CCCC(NC(=O)c3nn(C)c(=O)c4ccccc34)C2)cc1 (stereo not given),i,8%,i,-1%,21µM*,?
CCN(CC)S(=O)(=O)c1cccc(-c2nnc(SC(C)C(=O)NCCC3=CCCCC3)o2)c1 (stereo not given),?,2%[38.3 µM],10µM*,6%,6%,-2%
Clc1nc2c(-c3ccccc3)nnn2c2ccccc12,?,-2%,i,-2%,3.7µM*,?
COc1ccc([N+](=O)[O-])cc1NC(=O)C(C)OC(=O)Cc1ccc(OC)c(OC)c1 (stereo not given),i,1%,15µM*,-1%,3%,2%
Cc1ccccc1N1C(=O)c2cc(N)ccc2N/C1=C\F,.,.,.,.,-2%,-4%
COc1cccc(CC(=O)NCC2Cc3cc(Cl)cc(-c4ncccn4)c3O2)c1 (stereo not given),.,0%,.,.,.,.
CCN1C(C(=O)c2ccccc2)=C(OC(=O)COc2ccccc2)c2ccccc2S1(=O)=O,.,-1%,.,.,.,.

# Source: PubChem
